Entries with a potency or affinity are not part of this list. Active and inactive are the calls of the source. No rule for the calls is given here.
assay: host cell cytotoxicity of antiviral hits, dose response, cytotoxicity control for West Nile virus antiviral project, secondary assay (AID 1650); conditions: Mammalian host cell viability, cytotoxicity counter-screen; series mostly up to 10 µM

| Structure (SMILES) | outcome |
| --- | --- |
| CCOc1ccc(C(=O)CCC(=O)O)cc1 | inactive |
| CC(=O)OCC1O[C@@H](O[C@@H]2C[C@H]3C(C)(C)[C@H](OC(C)=O)CC[C@]3(C)[C@H]3CC[C@]45C[C@]4(CC[C@H]5[C@@H](C)C[C@@H](O)[C@H](O)C(C)(C)O)[C@@]32C)[C@H](O)[C@@H](O)[C@@H]1O (some centres undefined) | inactive |
| CC[C@H]1CC2CN3CCc4c([nH]c5c([C@H]6C[C@H]7[C@H](CC)CN(C)[C@@H](Cc8c6[nH]c6ccccc86)[C@H]7C(=O)OC)c(OC)ccc45)C(C(=O)OC)(C2)C13 | inactive |
| CCOC(=O)C(CC)(CC)C(=O)/C=C/c1cccc(Br)c1 | inactive |
| CCOC(=O)N1CCC(N2C(=O)c3ccccc3C2Nc2cc(C)cc(C)c2)CC1 (centres undefined) | inactive |
| C=CCNC(=O)c1ccc(-c2nc(-c3ccc(Cl)cc3Cl)cs2)cc1 | inactive |
| CC(C)(C)c1ccc(C(=O)O/N=C(\N)c2ccccc2)cc1 | inactive |
| CCN1CCN(Cc2ccc(NC(=O)c3ccc(C)c(NC(=O)N4CCNC4=O)c3)cc2C(F)(F)F)CC1 | inactive |
| CCCCOc1ccc(C(=O)N/N=C/c2ccc(OCCN3CCCCC3)c(OC)c2)cc1 | inactive |
| COc1ccc(C2c3c(ncn(CCCO)c3=N)Oc3ccc4ccccc4c32)cc1OC (centres undefined) | inactive |
| CC1CCN(c2nc3ccc(C(=O)NCCCN4CCCCC4)cc3s2)CC1 | inactive |
| CCC(C)NC(=O)/C(=C/c1ccco1)c1ccccc1 (centres undefined) | inactive |
| COc1cccc2sc3ccc(NCCC4CCCN4C)cc3c(=O)c12 (centres undefined) | inactive |
| CC(C)c1cc(C(=O)OCC(=O)NC(=O)NCc2ccco2)c(O)c(C(C)C)c1 | inactive |
| CCOC(=O)C(=Cc1ccc(F)cc1)C(=O)OCC | inactive |
| O=[N+]([O-])c1cncc([N+](=O)[O-])c1Nc1cccc(O)c1 | inactive |
| CCN1CCN(CCNC(=O)c2ccc(/C=C3\Sc4ccccc4N(Cc4ccccc4F)C3=O)cc2)CC1 | inactive |
| CN1CCN(C(=O)CCN2C(=O)/C(=C/c3cccc(Br)c3)SC2=S)CC1 | inactive |
| CCN1CCN(c2cc(C)c3cc(NC(=S)N4CCCC(C)C4)ccc3n2)CC1 (centres undefined) | inactive |
| CN1C(=O)/C(=C\C(=O)c2cccs2)c2ccccc21 | inactive |

| Structure (SMILES) | outcome |
| --- | --- |
| Cc1ccc(-c2nc3ccccc3s2)cc1NC(=S)NC(=O)c1cccc2ccccc12 | inactive |
| Cc1cncn1CCc1nc2c3ccccc3nc(SCC(=O)Nc3cccc(Cl)c3)n2n1 | inactive |
| COc1ccc(N=c2oc3ccc(OC)cc3cc2-c2nc3ccccc3[nH]2)cc1 | inactive |
| Cc1cc(C)cc(SCc2noc(C(=O)NCCN(C)C)c2C(=O)NCCN(C)C)c1 | inactive |
| CCN(CC)CCCNC(=O)c1sc2nc(-c3ccc(F)cc3)cn2c1C | inactive |
| CN(C)c1nc(=Nc2cccc(Cl)c2)ss1 | inactive |
| CCOc1ccc(NC(=O)Cn2c(=O)n(CCCC(=O)NC3CCN(Cc4ccccc4)CC3)c(=O)c3ccccc32)cc1 | inactive |
| CCCC12CN3CC(C)(CN(C1)C3c1ccc(OC(C)C)cc1)C2=O (centres undefined) | inactive |
| CN1CCN(C(=O)CCN2C(=O)/C(=C/c3ccc(F)cc3)SC2=S)CC1 | inactive |
| CC(C)N1CCc2c(sc(NC(=O)c3ccc(C(=O)c4ccccc4)cc3)c2C(N)=O)C1 | inactive |
| N#Cc1ncc(-c2ccc3c(c2)OCCOCCOCCOCCOCCO3)nc1C#N | inactive |
| CCOC(=O)c1nn(-c2ccccc2)c2nc(-c3ccc(OC)cc3)c(C#N)c(=O)n12 | inactive |
| Cc1cccc2cc(CN(CCCN(C)C)C(=S)NCCc3ccccc3)c(=O)[nH]c12 | inactive |
| COc1ccc(N2C(=O)C(C)(C)C2c2c(O)ccc3ccccc23)cc1 (centres undefined) | inactive |
| CN1CCN(NC(=O)c2cc(-c3ccc(Cl)s3)nc3ccccc23)CC1 | inactive |
| CCOC(=O)c1c(CN2CCN(CCO)CC2)n(-c2ccccc2)c2cc(Br)c(O)cc12 | inactive |
| CCCCCCc1c(C)nc(-n2[nH]c(C)c(CCO)c2=O)[nH]c1=O | inactive |
| COc1ccc(NC(=O)CSc2nc3ccccc3c(=O)n2CCCN2CCC(C)CC2)c(OC)c1 | inactive |
| O=C(NCCCN1CCCC1)c1ccc2c(c1)N(Cc1cccc(Cl)c1)C(=O)c1ccccc1S2=O (centres undefined) | inactive |

Source: PubChem BioAssay AID1650 (Southern Research Specialized Biocontainment Screening …, 2009)
